# Compounds without any hit were thinned out: in the full panel of roughly 83,000, 20% have a hit.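 Percent growth is the endpoint: 0 to 100 indicates growth inhibition (40 means 60% inhibition), 0 means no net growth, and negative values indicate cell death.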 Unmarked numbers belong to inactive results. Activity calls are given as the source filed them. Rule for the calls: active = growth percent below 10; inactive = the rest.
# Tested on: HCT-15 colon
# Experiment: NCI-60 one-dose screen, 48 h (100 = growth as untreated, 0 = no growth, -100 = all killed)
# Conditions: 10 µM unless noted
row,Compound,growth
1,CC(=O)O[C@H]1C(=O)[C@@]2(C)C([C@H](OC(=O)c3ccccc3)[C@]3(O)C[C@H](OC(=O)[C@H](O)[C@@H](NC(=O)c4ccccc4)c4ccccc4)C(C)=C1C3(C)C)[C@]1(OC(C)=O)CO[C@@H]1C[C@@H]2O (stereo not given in full),23.7%
2,CCCCCCCC/C=C/CCCCCCCC1=NC(C)(C)CN1CC(C)O (stereo not given),18.3%
3,COc1cc(C2NC(c3ccc(Cl)cc3)C(C)C(=NC(=O)c3cnccn3)C2C)cc(OC)c1OC (stereo not given),81%
4,C[C@@H]1CC[C@H]2[C@@H](C)C(O)O[C@@H]3O[C@]4(C)CC[C@@H]1[C@]32OO4 (stereo not given in full),10.7%
5,C/C(=C\CCc1ccsc1)CC/C=C(\C)CCCN1CCN(CCO)CC1,-22.2% (active)
6,CN1COc2ccc3ccccc3c2C1,106%
7,COc1ccc(-c2cnnn2-c2cc(OC)c3c(c2)OCO3)cc1,14.8%
8,Nc1c2ccccc2nc2ccccc12 (tested in a mixture with another compound),14.7%
9,CCOC(=O)C1=C(C)N2C(=NC3=C(CCC/C3=C\c3ccc(Cl)cc3)C2c2ccc(Cl)cc2)S1 (stereo not given),-28.7% (active)
10,C=C(C)[C@H]1CC/C(C)=C/CC[C@]2(C)O[C@H]2CC/C(C=O)=C\C1O (stereo not given in full),118%
11,CCN(CC)CCCCNc1c2ccccc2[n+](C)c2c1[nH]c1ccccc12,80.2%
12,Cn1cc(-c2csc(-c3c[nH]c4ncccc34)n2)c2cc(F)cnc21,61.3%
13,Nc1ccccc1-c1ccc([N+](=O)[O-])cc1,47.8%
14,Cc1ccc(NC(=O)Nc2ccc(-c3cccnc3)cc2N2CCC(CO)CC2)cc1,20.2%
15,NNC(=O)C1CC2c3ccccc3C1c1ccccc12 (stereo not given),111%
16,O=C(OC[C@H]1O[C@H](OC(=O)c2cc(O)c(O)c(OC(=O)c3cc(O)c(O)c(O)c3)c2)[C@H](OC(=O)c2cc(O)c(O)c(OC(=O)c3cc(O)c(O)c(O)c3)c2)[C@@H](OC(=O)c2cc(O)c(O)c(OC(=O)c3cc(O)c(O)c(O)c3)c2)[C@@H]1OC(=O)c1cc(O)c(O)c(OC(=O)c2cc(O)c(O)c(O)c2)c1)c1cc(O)c(O)c(OC(=O)c2cc(O)c(O)c(O)c2)c1,28.6%
17,NS(=O)(=O)c1ccc(NC2=C(Cl)C(=O)c3ccccc3C2=O)cc1,46.5%
18,CCOC(=O)C1=C(COCCN)NC(C)=C(C(=O)OC)C1c1ccccc1Cl (stereo not given),64.6%

row,Compound,growth
1,Cc1cc2c(C#N)n3c(c2cc1C)C(=O)C(c1ccccc1)Oc1ccccc1-3 (stereo not given),16.4%
2,CN(C)c1nc(N)nc(Cn2c(-c3nonc3N)nc3ccccc32)n1,59.4%
3,COC(=O)[C@]1(C(C)C)N[C@H](c2cn(-c3ccccc3)nc2-c2ccccc2)[C@@H]2C(=O)N(c3ccc(Cl)cc3)C(=O)[C@@H]21,96%
4,CCOC(=O)/C(=C/c1ccccc1)C(=O)c1ccccc1,51.9%
5,Cn1cnc([N+](=O)[O-])c1S(=O)(=O)Oc1ccc(Cl)cc1,59%
6,Cn1c(=O)c2nc(SCc3ccccc3)n(C)c2n(C)c1=O,98.8%
7,COc1ccc2c(c1)nc(N)c1c3ccccc3cn21,56.4%
8,O=C(/C(=C/c1cccc([N+](=O)[O-])c1)c1ccccc1)c1ccccc1,16.6%
9,CCCCCCCC/C=C\CCCCCCCCOc1ccccc1CC(=O)NCC[N+]1(C)CCCC1,104%
10,O=C(C(=O)N1CCCCC1)c1ccc(OC2OC(CO)C(O)C(O)C2O)cc1 (stereo not given),108%
11,O=NC1CC=CCC1c1ccccc1 (stereo not given),104%
12,CCC(C)(C)C(=O)O[C@H]1C[C@@H](C)C=C2C=C[C@H](C)[C@H](CC[C@@H]3C[C@@H](O)CC(=O)O3)[C@H]21,54.7%
13,COc1ccc2[nH]cc(/C=C3/C(=O)Nc4ccc(F)cc43)c2c1,75.6%
14,C[C@]12CC[C@@H]3c4ccc(O)cc4CC[C@H]3[C@@H]1CC[C@@H]2NS(=O)(=O)c1cccc(Br)c1,50.9%
15,NC(=O)NN=C(C1CC1)C1CC1,98%
16,CCC1=C(c2ccc(OC)cc2)C(C)(C)Oc2c1ccc(O)c2CN1CCCC1,8.13% (active)
17,CN(C)c1ccc(/C=C\c2ccnc3ccccc23)cc1,58.5%
